GLS inhibitor: inhibitors of human glutaminase (GLS) | O94925 | GLS enzymatic activity, qHTS titration | Potency, µM (titrated, usually from 45.5 µM), for inactives: at the highest dose activity change, negative = inhibition, usual class: inhibitors | 410,000 tested, 0.21% active | AID 624170; also: % is scaled to controls: 0 for no effect and ±100 for the full control effect
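Human kidney-isoform GLS in 45 mM KH2PO4 pH 8.2, 0.02% Tween-20, with compound, started with 1mM L-Glutamine (added stock). Glutamate oxidase/HRP/Amplex red coupled fluorescence read at start and after 30 min at RT.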
POLK inh: DNA polymerase kappa (human) inhibition; Q9UBT6; purified Pol kappa, fluorescent DNA synthesis assay, 10 min; Potency, µM (highest dose often 107 µM), for inactives: at the highest dose activity, negative = inhibition, most hits filed as inhibitors; 400,000 tested, 0.53% active; AID 588579; also: % is scaled to controls: 0 for no effect and ±100 for the full control effect
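Pol kappa 10 nM + cpd, 15 min RT; start w/ substrate 50 nM final; fluorescence kinetic read, 0 and 10 min. Neg ctrl: buffer, no enzyme.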
KAT2A inh: inhibitors of human GCN5L2 histone acetyltransferase; GCN5L2 HAT assay, ThioGlo1 CoA-SH fluorescence; Potency, µM (series often up to 58.9 µM), for the others: at the highest dose activity change, negative = inhibition, actives largely listed as inhibitors; 390,000 tested, 0.21% active; also: % is scaled to controls: 0 for no effect and ±100 for the full control effect
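Fluorescence readout, Ex340nm/Em540nm: ThioGlo1 (50uM final) reacts with free CoA thiol released as 20nM GCN5L2 acetylates H3(1-25) peptide (75uM) using acetyl-CoA (70uM). Compound and enzyme sat 15 min beforehand; 20 min room-temperature reaction.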
POLB inh: DNA polymerase beta (human) inhibition; Pol beta primer extension/strand displacement, fluorescence kinetic; Potency, µM (titrated, usually from 114 µM), for inactives: top-dose activity change, negative = inhibition, actives largely listed as inhibitors; 340,000 tested, 1.3% active; AID 485314; also: % is scaled to controls: 0 for no effect and ±100 for the full control effect
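Values derive from four-parameter Hill fits of normalized kinetic data: reads at 0 and 10 min following addition of 50 nM substrate to 10 nM Pol beta preincubated 15 min with compound.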
Pol iota inh: blocks human DNA polymerase iota activity | Pol iota fluorescent replication assay, 10 min | Potency, µM (series often up to 115 µM), inactives show at the top dose activity, negative = inhibition, hits mostly inhibitors | 390,000 tested, 1% active | AID 588590
Target sequence (Q9UNA4 whole entry, looked up): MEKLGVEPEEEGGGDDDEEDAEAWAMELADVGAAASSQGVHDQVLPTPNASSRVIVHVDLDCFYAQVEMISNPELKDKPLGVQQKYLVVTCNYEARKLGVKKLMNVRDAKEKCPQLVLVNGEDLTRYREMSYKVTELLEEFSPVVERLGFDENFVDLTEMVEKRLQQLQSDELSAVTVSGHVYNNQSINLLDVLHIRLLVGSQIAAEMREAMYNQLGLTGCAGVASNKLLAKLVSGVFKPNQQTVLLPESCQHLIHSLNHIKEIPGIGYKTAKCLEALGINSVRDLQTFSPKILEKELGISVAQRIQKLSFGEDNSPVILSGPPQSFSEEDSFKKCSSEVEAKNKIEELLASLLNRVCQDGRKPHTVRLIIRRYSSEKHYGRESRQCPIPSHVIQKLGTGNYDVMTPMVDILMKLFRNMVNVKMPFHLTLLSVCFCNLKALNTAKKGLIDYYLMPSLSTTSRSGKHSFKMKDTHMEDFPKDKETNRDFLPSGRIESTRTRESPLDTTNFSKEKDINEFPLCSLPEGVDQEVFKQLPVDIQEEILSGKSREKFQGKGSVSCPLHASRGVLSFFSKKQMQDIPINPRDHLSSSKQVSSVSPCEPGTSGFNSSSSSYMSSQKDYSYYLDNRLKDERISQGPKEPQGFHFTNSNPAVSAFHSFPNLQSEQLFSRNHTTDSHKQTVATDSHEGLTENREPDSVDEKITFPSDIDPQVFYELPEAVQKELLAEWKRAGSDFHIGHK
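Pol iota at 10 nM preincubated 15 min with compounds at room temperature; reaction started with fluorescent substrate, 50 nM final. Fluorescence read kinetically at 0 and 10 min; buffer-only wells as negative control.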
Pol eta inh: inhibitors of human DNA polymerase eta; recombinant Pol eta, fluorescent DNA replication assay; Potency, µM (series often up to 114 µM), inactives show at the highest dose activity change, negative = inhibition, actives largely listed as inhibitors; 390,000 tested, 1.2% active; AID 588591; also: % is scaled to controls: 0 for no effect and ±100 for the full control effect
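Pol eta (10 nM) was preincubated with compounds for 15 min at room temperature, after which fluorescent replication substrate (50 nM final) was added to start the reaction. Fluorescence was read kinetically at 0 and 10 min.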
Numbers without * were called inactive; i = inactive; u = inconclusive; x = not tested or not shown; ! = repeats disagree; [ ] = another dose, or the depositor's remark. Hits are enriched below; roughly 2.4% of the tested compounds scored in any of these assays. Calls follow the shape of the dose curve; as a rule, active = well fitted inhibition curve with a large enough effect; inconclusive = small, poorly fitted or top-dose-only effect, or another doubt; inactive = no such curve, though single readings can be large or run the other way. Potency is read from the fitted curve at half-maximal effect.

SMILES	GLS inhibitor	POLK inh	KAT2A inh	POLB inh	Pol iota inh	Pol eta inh
COc1ccc(CN2C(=O)NC(=O)/C(=C\c3cc(OC)c(OC)c(OC)c3)C2=O)cc1	-1%	-2%	-2%	-12%	u	-10%
COc1ccc(C=C2C(=O)NC(=S)NC2=O)cc1OC	u	-5%	x	x	u	-7%
COCCN1C(=O)NC(=O)/C(=C\c2ccc(F)cc2)C1=O	-5%	4%	-5%	u	0%	-16%
CNC(C)Cc1ccc2c(c1)OCO2 (stereo not drawn)	-3%[99.4 µM]	x	x	x	x	x
C#CCN(C)C(C)Cc1ccccc1 (stereo not drawn)	11%	-8%	-1%	17%	u	-15%
CCN1/C(=C\C=C\C2=[N+](CC)c3ccccc3C2(C)C)C(C)(C)c2ccccc21	u	18µM*	-6%	25µM*	x	i
O=C1/C(=C/c2ccc(N(CCCl)CCCl)cc2)Cc2ccccc21	x	-10%	x	x	1%	x
CC[C@@]1(O)C(=O)OCc2c1cc1n(c2=O)Cc2cc3c(O)cccc3nc2-1	x	30µM*	u	x	x	x
Cc1cc(C)cc(N2C(=O)/C(=C\c3ccc(N4CCN(C)CC4)o3)C(=O)NC2=S)c1	-5%	-9%	4%	-20%	32µM*	-24%
CC(C)(C)NC[C@H](O)c1ccc(O)cc1Cl	-6%	x	x	x	x	x
COc1cc(OC)c(OC)cc1/C=C1/C(=O)NC(=O)N(Cc2ccccc2)C1=O	8%	-21%	-1%	-19%	u	13%
CC(C)[C@H]1C(=O)N2CCC[C@H]2[C@]2(O)O[C@](NC(=O)[C@@H]3C=C4c5cccc6[nH]cc(c56)C[C@H]4N(C)C3)(C(C)C)C(=O)N12	-14%	-35%	-13%	-3%	22µM*	-12%
O=C(c1ccc(CS(=O)(=O)c2ccccc2)o1)N1CCC2(CC1)OCCO2	-5%	-36%	-2%	u	u	89µM*
C[C@H](N)C(=O)c1ccccc1	7%	x	x	x	x	x
CC1=C(O)C(=O)C=C2C1=CC=C1[C@]2(C)CC[C@@]2(C)C3C[C@](C)(C(=O)O)CC[C@@]3(C)CC[C@@]12C (stereo partly drawn)	x	u	13µM*	x	x	x
CCOC(=O)c1c(C)[nH]c(C)c1S(=O)(=O)N1CCC(C(=O)N2CCN(c3cccc(Cl)c3)CC2)CC1	6%	-5%[60.1 µM]	-6%	31%	32%	-15%
COc1ccccc1N1C(=O)NC(=O)/C(=C\c2cnn(-c3ccccc3)c2)C1=O	-24%	-18%	-3%	25µM*	18µM*	40µM*
COCCCn1c(N)c(C(=O)NCCC(C)C)c2nc3ccccc3nc21	-11%	-28%	-20%	5%	4.5µM*	-12%
CCCCCC(O)C1C(=O)OC(C)C(O)\C=C/C=C\C=C/C=C\C=C(\C)C(O)C(O)C(O)CC(O)CC(O)CC(O)CC(O)CC1O (stereo not drawn)	28µM*!	u	-1%	x	x	x
Cc1cc(=O)n(-c2ccccc2Cl)[nH]1	12%	0%	-5%	10%	2.8µM*	-5%
O=C1NC(=O)N(c2ccccc2)C(=O)/C1=C/c1coc2ccc(O)cc2c1=O	12%	u	1%	3%	22µM*	u
C[C@@H]1O[C@@H](O[C@H]2CC[C@@H](O[C@H]3[C@H](O)C[C@H](c4ccc5c(c4O)C(=O)C4=C(C5=O)[C@@]5(O)C(=O)C[C@](C)(O[C@H]6CC[C@H](O[C@H]7C=CC(=O)[C@H](C)O7)[C@H](C)O6)C[C@@]5(O)C=C4)O[C@@H]3C)O[C@H]2C)C=CC1=O	x	u	-42%	x	x	x
COc1cc2c(cc1O)C[C@H]1NCCc3cc4c(c-2c31)OCO4	-1%	u	-7%	40µM*	14µM*	u
C#CCN(C)[C@@H](C)Cc1ccccc1	12%	-4%[12 µM]	11µM*	x	x	x
CC(N)C(=O)NCC(=O)NC1CSSCC(C(=O)O)NC(=O)C(CO)NC(=O)C(C(C)O)NC(=O)C(Cc2ccccc2)NC(=O)C(C(C)O)NC(=O)C(CCCCN)NC(=O)C(Cc2c[nH]c3ccccc23)NC(=O)C(Cc2ccccc2)NC(=O)C(Cc2ccccc2)NC(=O)C(CC(N)=O)NC(=O)C(CCCCN)NC1=O (stereo not drawn)	9%	1%[19.4 µM]	6%	x	x	x
SMILES	GLS inhibitor	POLK inh	KAT2A inh	POLB inh	Pol iota inh	Pol eta inh
Cc1cc(=O)oc2cc3c(cc12)CCCN3	u	3%	22µM*	10%	2%	-14%
CN(C)c1ccc(/C=C2\C(=O)NC(=O)N(CCc3ccc(F)cc3)C2=O)cc1	9%	-7%	-8%	3%	u	-2%
COc1ccc(C(=O)N2CCC3(CC2)OCCO3)cc1	-1%	-12%	-1%	u	14%	2%
COc1cc2c(cc1OC)-c1c3c(cc4c1[C@@H](C2)N(C)CC4)OCO3	14%	-42%	1%	u	2.8µM*	-11%
O=S(=O)(O)c1cc(N=C=S)ccc1/C=C/c1ccc(N=C=S)cc1S(=O)(=O)O	x	35µM*	-2%	x	x	x
COc1ccccc1N1C(=O)NC(=O)/C(=C/c2ccc3c4c(cccc24)CC3)C1=O	-12%	-7%	-32%	-27%[57.1 µM]	2%	u
O=C(c1ccccc1)c1ccc(N=Nc2c(O)[nH]c(=O)[nH]c2=O)cc1	10µM*	u	-8%	u	u	u
CCC(CO)NC(=O)[C@@H]1C=C2c3cccc4[nH]cc(c34)C[C@H]2N(C)C1 (stereo partly drawn)	x	x	x	-8%[57.1 µM]	32µM*	u
O=C1NC(=O)N(Cc2ccco2)C(=O)/C1=C/c1ccc(-c2cccc([N+](=O)[O-])c2)o1	13%	22µM*	20µM*	18µM*	7.9µM*	8.9µM*
CCCC[C@@H](C)[C@@H](OC(=O)C[C@@H](CC(=O)O)C(=O)O)[C@H](C[C@@H](C)CCCCCC[C@@H](O)C[C@H](O)[C@H](C)N)OC(=O)C[C@@H](CC(=O)O)C(=O)O	x	-2%[60.1 µM]	39%	x	x	x
COc1ccc(NC(=O)CCn2cnc3onc(-c4ccc(F)cc4)c3c2=O)cc1OC	-1%	-4%	3%	-3%	u	-12%

Screens deposited in PubChem BioAssay by National Center for Advancing Translational Sciences (NCATS).
